Active and inactive are the calls of the source. How the calls were made is not given here.

The assay can be described thus: Brca1-Bard1 BiLC signal decrease – luminescence, single concentration, counter-screen for Mdm2/MdmX interaction inhibitor project, confirmation (AID 504668). As to conditions: Brca1/Bard1 bimolecular luciferase complementation counterscreen, at 8 µM, active compounds read high. On the technique in general: The purpose of a counterscreen is to sort out artefacts and off-target activity.
One may read the inhibition as the change of the read-out against control, counted positive when it falls. As to `C/C(=N\NC(=O)c1nnn(-c2nonc2N)c1CN1CCc2ccccc21)c1ccccc1O`, the inhibition was 31.1% (active).

For the compound `COc1ccc(C(NC(=O)c2cccnc2)c2cc(Cl)c3cccnc3c2O)cc1OC` (stereo not given), the inhibition was 26.3% (active).

For the compound `Cc1csc2nc(O)c(C(=O)NC3CCCCC3)c(=O)n12`, the inhibition was 35% (active).

On to `O=C1c2ccccc2C(=O)c2c(Nc3ccc(CCO)cc3)ccc(O)c21`, for which the inhibition is 33.2% (active).

In the case of `Cc1ccc(CNC(=O)c2ccc3c(=O)c(O)c(-c4ccc(C)cc4)[nH]c3c2)cc1`, the inhibition is 29% (active).

Turning to `C[C@@]12C(=O)Nc3cc(Cl)ccc3C(=O)N1[C@H]1c3cc(Br)ccc3OC[C@@H]1[C@@H]2c1ccccc1`, the inhibition is 30.8% (active).

For `CCOc1ccc(N=Nc2ccc(O)c3ncccc23)cc1`, the inhibition was 23.3% (active).

As to `O=C(/C=C/c1ccc(Cl)cc1)c1ccc([N+](=O)[O-])o1`, the inhibition was 31.4% (active).

As to `COc1ccc(C(=O)C(CN2CCOCC2)c2ccccc2)cc1` (stereo not given), the inhibition was 27.4% (active).

Take `Cc1ccccc1-c1cc(C(=O)Nc2nc3c(s2)CCCC3)c2ccccc2n1`: the inhibition is 34.9% (active).

Regarding `O=C(N/N=C\c1c(O)ccc2ccccc12)c1ccc(O)cc1`, the inhibition was 31.7% (active).

Take `CCOc1ccc(N(C(=O)/C=C/C(=O)Nc2cc(C)on2)C(C(=O)NC2CCCC2)c2ccccc2C)cc1` (stereo not given): the inhibition was 27.4% (active).

Regarding `CC#CC[N+](C)(C)CCCCCCCCCCCC`, the inhibition was 29.6% (active).

For `O=c1c2ccccc2nc(/C=C/c2cc(Br)ccc2O)n1CCO`, the inhibition is 32.4% (active).

Consider `C[n+]1c2n(c3ccccc31)N=C(c1ccc(-c3ccccc3)cc1)CS2`, for which the inhibition is 25.5% (active).

Regarding `CCN1CCN(CCCNC(=O)c2ccc(/C=C3/Sc4ccccc4N(Cc4ccccc4F)C3=O)cc2)CC1`, the inhibition was 24.1% (active).

For the compound `O=C(CCl)Nc1cn(-c2ccccc2)nc1-c1ccccc1`, the inhibition is 33.7% (active).

Consider `CCOc1ccc2[nH]c3c(N4CCc5ccccc5C4)ncnc3c2c1`, for which the inhibition is 35.8% (active).

For the compound `Cc1nc(-n2[nH]c3c(c2=O)CCCC3)[nH]c(=O)c1Cc1ccccc1`, the inhibition was 30.8% (active).

In the case of `Cc1ccc(-n2nc(C)c3c(C)c(CCC(=O)Nc4ccc(CN5CCCC5)cc4)c(C)nc32)cc1`, the inhibition was 25.5% (active).

`CCc1cc(C(=O)N2CCc3c([nH]c4ccccc34)C2c2ccc(OC)cc2F)no1` (stereo not given): the inhibition is 34.5% (active).

For `COc1cccc(C(NC(C)=O)c2ccc3cccnc3c2O)c1` (stereo not given), the inhibition was 29.3% (active).

On to `O=C(Nc1ccc(Br)c(C(F)(F)F)c1)c1ccc(C(F)(F)F)cc1`, for which the inhibition is 28.7% (active).

Regarding `COc1cccc(CNc2ncnc3ccc(-c4c(C)noc4C)cc23)c1`, the inhibition is 31% (active).

Regarding `COc1ccc([C@@H]2[C@@H]3C(=O)N(C(C)(C)C)C(=O)[C@@H]3[C@]3(Cc4ccccc4)C(=O)N(c4ccc(Br)cc4)C(=O)N23)cc1`, the inhibition was 35.6% (active).

For the compound `O=C(NCc1cccnc1)c1c(O)c2cccc3c2n(c1=O)CCC3`, the inhibition was 31.4% (active).

On to `CCOc1ccccc1CNC(=O)c1cc2oc3ccccc3c2n1C`, for which the inhibition was 26.3% (active).

Turning to `N#CC(C#N)=C(Nc1ccc(F)cc1)SCc1cccc(F)c1`, the inhibition is 23.3% (active).

With `COc1cc(/C=C/[N+](=O)[O-])ccc1OCc1cccc(C(=O)O)c1`, the inhibition was 35.1% (active).

Consider `Cn1nnnc1Sc1ncnc2scc(-c3cccc(S(C)(=O)=O)c3)c12`, for which the inhibition is 27.4% (active).

`O=C(CCl)N1CCN2C(=O)c3ccccc3C12c1ccc(Cl)cc1` (stereo not given): the inhibition was 28.5% (active).

For `Cn1nccc1C(=O)N/N=C/c1c(O)ccc2ccccc12`, the inhibition is 31.1% (active).

Take `COc1cc([C@@H]2c3cc4c(cc3[C@@H](O[C@@H]3O[C@@H]5CO[C@@H](C)O[C@H]5[C@H](O)[C@H]3O)[C@H]3COC(=O)[C@H]23)OCO4)cc(OC)c1O`: the inhibition was 31.6% (active).

With `COC1(OC)C(/C=C/c2ccc(C)cc2)C(C#N)(C#N)C1(OC)OC` (stereo not given), the inhibition was 35.3% (active).

With `O=c1nc(Nc2ccc(OCc3ccccc3)cc2)sc2ncccc12`, the inhibition was 23.4% (active).

As for `CN1C2CCC1/C(=C\c1ccccc1F)C(=O)/C2=C/c1ccccc1F`, the inhibition is 35.1% (active).

Take `COc1ccc(-n2c(C)c([N+](=O)[O-])c3ccc(O)c(CN4CCCCC4)c32)cc1`: the inhibition was 28.9% (active).

For the compound `CCOc1cc(/C=N/NC(=O)Cc2ccc(C(F)(F)F)cc2[N+](=O)[O-])c(Br)cc1OC`, the inhibition was 30.8% (active).

For the compound `O=C(CNc1ccc(F)cc1)N/N=C/c1c(O)ccc2ccccc12`, the inhibition was 27.9% (active).

For the compound `CC1=Nc2cc(C(=O)N3CCCC3)ccc2Sc2c(C)ccc(C)c21`, the inhibition is 23.1% (active).

For the origin of these results see PubChem BioAssay.
